# In PubChem BioAssay (Tox21):
# Results filed as inconclusive are left out. Unmarked numbers belong to inactive results. The call rests on the fitted dose curve; in most records, active means well fitted inhibition curve with a large enough effect in the signal ratio in the repeat runs (not every such curve was filed as active); inconclusive means weak or mixed curves, or effect the other way; inactive means no such curve, though single readings can be large or run the other way; the % refers to the signal ratio.
# Target: Bile acid receptor (Homo sapiens) (UniProt Q96RI1)
# Sequence (Q96RI1 whole entry, looked up): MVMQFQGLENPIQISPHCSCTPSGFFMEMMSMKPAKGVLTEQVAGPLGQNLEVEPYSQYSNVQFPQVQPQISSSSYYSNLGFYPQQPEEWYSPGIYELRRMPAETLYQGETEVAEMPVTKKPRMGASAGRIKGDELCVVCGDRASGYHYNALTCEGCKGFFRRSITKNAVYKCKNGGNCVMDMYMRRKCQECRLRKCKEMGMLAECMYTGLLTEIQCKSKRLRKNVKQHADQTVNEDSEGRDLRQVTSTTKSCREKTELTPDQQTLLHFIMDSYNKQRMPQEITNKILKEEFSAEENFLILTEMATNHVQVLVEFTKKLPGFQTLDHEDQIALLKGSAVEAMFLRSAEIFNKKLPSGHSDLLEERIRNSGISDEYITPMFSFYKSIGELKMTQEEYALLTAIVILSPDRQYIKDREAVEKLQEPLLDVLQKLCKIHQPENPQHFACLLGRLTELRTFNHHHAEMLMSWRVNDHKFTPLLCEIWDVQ
# Assay: qHTS assay to identify small molecule antagonists of the farnesoid-X-receptor (FXR) signaling pathway (AID 743217)
# Conditions: HEK293T FXR-UAS-bla, beta-lactamase ratio, CDCA-stimulated, 16 h; series mostly up to 62.6 µM; activity change, negative = inhibition: at the top concentration
# Procedure, shortened: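 Beta-lactamase reporter under UAS control in HEK 293T cells; compound exposure 16 h at 37 °C in the presence of chenodeoxycholic acid (50 uM final); signal from B/G FRET substrate after 2 h at room temperature.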
# On the % scale 0 is the no-effect control and ±100 the full control effect.
row,Structure (SMILES),"activity change, negative = inhibition"
1,Cc1cc(C)n(CO)n1,2.77%
2,CC(C)(C)NCC(O)COc1ccc(NC(=O)NC2CCCCC2)cc1 (stereo not drawn),-5%
3,CCCCCCCCCCCCCCCCCCCl,-9.56% [at 5.95 µM]
4,CS(C)=O,6.04%
5,CCOc1ccc2c(c1)C(C)CC(C)(C)N2 (stereo not drawn),-3.05%
6,O=P(c1ccccc1)(c1ccccc1)c1ccccc1,1.24%
7,CCCC(=O)OCc1ccccc1,3.54%
8,Cc1ccc(NC=O)c(C)c1,5.14%
9,CCCCOC(=O)C(C)Oc1ccc(Oc2ccc(C(F)(F)F)cn2)cc1 (stereo not drawn),-0.101%
10,C=CC(C)(O)CC/C=C(/C)CCC=C(C)C (stereo not drawn),-3.5%
11,CCCCCO,1.12%
12,Clc1cccc(C(c2ccc3nc[nH]c3c2)n2ccnc2)c1 (stereo not drawn),0.207%
13,O=C(O)c1ccncc1,-2.35% [at 81.1 µM]
14,CC1=C(C)C(=O)C(C(CCCCCC(=O)O)c2ccccc2)=C(C)C1=O (stereo not drawn),6.92%
15,O=c1[nH][nH]c2ccccc12,-3.41% [at 81.1 µM]
16,CCc1c(C)[nH]c2c1C(=O)C(CN1CCOCC1)CC2 (stereo not drawn),-1.28%
17,CC(C)=CCC/C(C)=C/C=N/O,2.92%
18,Cc1ccccc1CCO,4.05%
